# Test results taken from the supplement of paper PMC8728848.
# Many of the other results were omitted from the sample, so the strongest signals are more common in it than they were.
# B1: CSA (Cytisus scoparius), P29257 (protein)
# chain: SEELSFSFTKFKTDQKNLILQRDALITPTGKLQLTTVENGKPAAYSLGRALYSTPIHIWDKSTGDEASFATFFSFVISDAPNPSTAATDGLAFFLAPADTQPQSAGGYLGLFEKDSSYNSSNQIVAVEFDTYYNSAWDPQTNPHIGIDVNTIKSKKVSSWGFKNGNVATVLITYQPSSKSLVASLVYPSGQTSDKTSYIISANVDLKATVPEWVRIGFSATTGQTDNYIETHDILSWSFKSKLPATKN
# Experiments:
# Experiment in all cases: glycan array binding signal (z-score within array); higher = stronger binding
# Conditions in all cases: glycan notation: IUPAC condensed, linker removed
# [1] = target: Fuc(a1-2)Gal(b1-3)GalNAc(b1-4)[Neu5Ac(a2-3)]Gal(b1-4)Glc
# Procedure, shortened: (§1)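 Glycan array binding is given as a within-array Z-score, which can be read as non-binding when negative. The arrays, 3228 of them, came from the Consortium for Functional Glycomics database and were retained only where the protein sequence was available. Z-scores were averaged across arrays of the same protein sequence at different concentrations or buffers and across linkers.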
# [2] = target: Fuc(a1-2)Gal6S(b1-3)GlcNAc6S
# Procedure, shortened: as §1
# [3] = target: Fuc(a1-2)[Gal(a1-3)]Gal(b1-4)[Fuc(a1-3)]Glc
# Procedure, shortened: as §1
# [4] = target: Fuc(a1-2)[GalNAc(a1-3)]Gal(b1-3)GlcNAc(b1-6)GalNAc
# Procedure, shortened: as §1
# [5] = target: Fuc(a1-2)[GalNAc(a1-3)]Gal(b1-4)GlcNAc(b1-3)Gal(b1-4)GlcNAc(b1-3)Gal(b1-4)GlcNAc
# Procedure, shortened: as §1
# [6] = target: Fuc(a1-2)[GalNAc(b1-3)]Gal
# Procedure, shortened: as §1
# [7] = target: Fuc(a1-3)[Gal3S(b1-4)]Glc
# Procedure, shortened: as §1
# Fuc(b1-3)GlcNAc = target: Fuc(b1-3)GlcNAc
# Procedure, shortened: as §1
# Gal(a1-3)Gal(b1-4)Glc = target: Gal(a1-3)Gal(b1-4)Glc
# Procedure, shortened: as §1
# [8] = target: Gal(a1-3)[Gal(a1-4)]Gal(b1-4)GlcNAc
# Procedure, shortened: as §1
# [9] = target: Gal(a1-4)Gal(b1-4)GlcNAc(b1-2)Man(a1-3)[Gal(a1-4)Gal(b1-4)GlcNAc(b1-2)Man(a1-6)]Man(b1-4)GlcNAc(b1-4)GlcNAc
# Procedure, shortened: as §1
# Gal(b1-3)GalNAc = target: Gal(b1-3)GalNAc
# Procedure, shortened: as §1
# [10] = target: Gal(b1-3)GalNAc(b1-3)Gal(a1-4)Gal(b1-4)Glc
# Procedure, shortened: as §1
# [11] = target: Gal(b1-3)GlcNAc(b1-3)Gal(b1-4)GlcNAc(b1-2)Man(a1-3)[Gal(b1-3)GlcNAc(b1-3)Gal(b1-4)GlcNAc(b1-2)Man(a1-6)]Man(b1-4)GlcNAc(b1-4)GlcNAc
# Procedure, shortened: as §1
# [12] = target: Gal(b1-4)GlcNAc(b1-3)Gal(b1-4)GlcNAc(b1-3)GalNAc
# Procedure, shortened: as §1
# [13] = target: Gal(b1-4)GlcNAc(b1-3)GalNAc
# Procedure, shortened: as §1
# Gal3S6S(b1-4)GlcNAc = target: Gal3S6S(b1-4)GlcNAc
# Procedure, shortened: as §1
# GalNAc(a1-3)Gal = target: GalNAc(a1-3)Gal
# Procedure, shortened: as §1
# GalNAc(b1-3)Gal = target: GalNAc(b1-3)Gal
# Procedure, shortened: as §1
# [14] = target: GalNAc(b1-3)Gal(a1-4)Gal(b1-4)GlcNAc
# Procedure, shortened: as §1
# [15] = target: GalNAc(b1-3)Gal(a1-4)Gal(b1-4)GlcNAc(b1-3)Gal(b1-4)Glc
# Procedure, shortened: as §1
# [16] = target: GalNAc(b1-3)Gal(a1-6)Gal(b1-4)Glc
# Procedure, shortened: as §1
# GalNAc(b1-4)GlcNAc = target: GalNAc(b1-4)GlcNAc
# Procedure, shortened: as §1
# [17] = target: GalNAc(b1-4)GlcNAc(b1-2)Man
# Procedure, shortened: as §1
# [18] = target: GalNAc(b1-4)GlcNAc(b1-2)Man(a1-3)[GalNAc(b1-4)GlcNAc(b1-2)Man(a1-6)]Man(b1-4)GlcNAc(b1-4)GlcNAc
# Procedure, shortened: as §1
# [19] = target: GalNAc(b1-4)GlcNAc(b1-3)GalNAc(b1-4)GlcNAc
# Procedure, shortened: as §1
# GalNAc(b1-4)GlcNAc6S = target: GalNAc(b1-4)GlcNAc6S
# Procedure, shortened: as §1
# [20] = target: Glc(a1-4)Glc(a1-4)Glc(a1-4)Glc
# Procedure, shortened: as §1
# [21] = target: GlcNAc(b1-2)Man(a1-3)[GlcNAc(b1-2)Man(a1-6)]Man(b1-4)GlcNAc(b1-4)[Fuc(a1-6)]GlcNAc
# Procedure, shortened: as §1
# [22] = target: GlcNAc(b1-2)Man(a1-3)[GlcNAc(b1-4)][GlcNAc(b1-2)Man(a1-6)]Man(b1-4)GlcNAc(b1-4)GlcNAc
# Procedure, shortened: as §1
# [23] = target: GlcNAc(b1-2)[GlcNAc(b1-4)]Man(a1-3)[GlcNAc(b1-4)][GlcNAc(b1-2)[GlcNAc(b1-6)]Man(a1-6)]Man(b1-4)GlcNAc(b1-4)[Fuc(a1-6)]GlcNAc
# Procedure, shortened: as §1
# [24] = target: GlcNAc(b1-4)Gal(b1-4)GlcNAc
# Procedure, shortened: as §1
# [25] = target: Man(a1-2)Man(a1-3)[Man(a1-2)Man(a1-6)]Man
# Procedure, shortened: as §1
# [26] = target: Man(a1-2)Man(a1-6)[Man(a1-3)]Man(a1-6)[Man(a1-2)Man(a1-2)Man(a1-3)]Man
# Procedure, shortened: as §1
# [27] = target: Man(a1-3)[Man(a1-6)]Man(b1-4)GlcNAc(b1-4)GlcNAc
# Procedure, shortened: as §1
# [28] = target: Man(a1-3)[Man(a1-6)]Man(b1-4)GlcNAc(b1-4)[Fuc(a1-6)]GlcNAc
# Procedure, shortened: as §1
# [29] = target: Neu5Ac(a2-3)Gal(b1-3)GalNAc(b1-4)[Neu5Ac(a2-3)]Gal(b1-4)Glc
# Procedure, shortened: as §1
# [30] = target: Neu5Ac(a2-3)Gal(b1-3)GlcNAc(b1-6)GalNAc
# Procedure, shortened: as §1
# [31] = target: Neu5Ac(a2-3)Gal(b1-3)[Neu5Ac(a2-6)]GalNAc
# Procedure, shortened: as §1
# [32] = target: Neu5Ac(a2-3)Gal(b1-3)[Neu5Ac(a2-6)]GlcNAc(b1-3)[Fuc(a1-3)[Gal(b1-4)]GlcNAc(b1-6)]Gal(b1-4)Glc
# Procedure, shortened: as §1
# [33] = target: Neu5Ac(a2-3)Gal(b1-4)GlcNAc(b1-3)Gal(b1-4)GlcNAc(b1-3)GalNAc
# Procedure, shortened: as §1
# [34] = target: Neu5Ac(a2-6)Gal(b1-4)GlcNAc(b1-3)[Neu5Ac(a2-6)Gal(b1-4)GlcNAc(b1-6)]GalNAc
# Procedure, shortened: as §1
# [35] = target: Neu5Ac(a2-6)Gal(b1-4)GlcNAc(b1-6)GalNAc
# Procedure, shortened: as §1
# [36] = target: Neu5Ac(a2-8)Neu5Ac(a2-8)Neu5Ac(a2-8)Neu5Ac(a2-3)[GalNAc(b1-4)]Gal(b1-4)Glc
# Procedure, shortened: as §1
# [37] = target: Neu5Gc(a2-3)Gal(b1-3)[Fuc(a1-4)]GlcNAc
# Procedure, shortened: as §1
binder,measurement,setting,value
B1,glycan array binding signal (z-score),[1],-0.177
same,glycan array binding signal (z-score),[2],-0.196
same,glycan array binding signal (z-score),[3],-0.201
same,glycan array binding signal (z-score),[4],-0.214
same,glycan array binding signal (z-score),[5],-0.012
same,glycan array binding signal (z-score),[6],4.5
same,glycan array binding signal (z-score),[7],-0.165
same,glycan array binding signal (z-score),Fuc(b1-3)GlcNAc,-0.186
same,glycan array binding signal (z-score),Gal(a1-3)Gal(b1-4)Glc,-0.157
same,glycan array binding signal (z-score),[8],-0.124
same,glycan array binding signal (z-score),[9],-0.162
same,glycan array binding signal (z-score),Gal(b1-3)GalNAc,-0.159
same,glycan array binding signal (z-score),[10],0.019
same,glycan array binding signal (z-score),[11],-0.157
same,glycan array binding signal (z-score),[12],0.306
same,glycan array binding signal (z-score),[13],-0.162
same,glycan array binding signal (z-score),Gal3S6S(b1-4)GlcNAc,-0.186
same,glycan array binding signal (z-score),GalNAc(a1-3)Gal,3.51
same,glycan array binding signal (z-score),GalNAc(b1-3)Gal,2.98
same,glycan array binding signal (z-score),[14],3.35
same,glycan array binding signal (z-score),[15],2.76
same,glycan array binding signal (z-score),[16],4.13
same,glycan array binding signal (z-score),GalNAc(b1-4)GlcNAc,6.99
same,glycan array binding signal (z-score),[17],8.12
same,glycan array binding signal (z-score),[18],3.25
same,glycan array binding signal (z-score),[19],12.4
same,glycan array binding signal (z-score),GalNAc(b1-4)GlcNAc6S,9.73
same,glycan array binding signal (z-score),[20],-0.19
same,glycan array binding signal (z-score),[21],-0.139
same,glycan array binding signal (z-score),[22],-0.238
same,glycan array binding signal (z-score),[23],-0.166
same,glycan array binding signal (z-score),[24],-0.213
same,glycan array binding signal (z-score),[25],-0.234
same,glycan array binding signal (z-score),[26],-0.179
same,glycan array binding signal (z-score),[27],-0.142
same,glycan array binding signal (z-score),[28],-0.225
same,glycan array binding signal (z-score),[29],-0.247
same,glycan array binding signal (z-score),[30],-0.235
same,glycan array binding signal (z-score),[31],-0.159
same,glycan array binding signal (z-score),[32],-0.146
same,glycan array binding signal (z-score),[33],-0.216
same,glycan array binding signal (z-score),[34],-0.172
same,glycan array binding signal (z-score),[35],-0.202
same,glycan array binding signal (z-score),[36],-0.149
same,glycan array binding signal (z-score),[37],-0.202
